Source: PubChem
Myc binder – binders of human c-Myc, primary screen, biochemical, small molecule microarray, anti-His fluorescence. Myc proto-oncogene protein (Homo sapiens), P01106. His-c-Myc binding. calls only. 17,000 compounds, 1.5% hits. AID 624141, 2012;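 active = spot fluorescence over background with P-value below 7% in all four replicate spots, showing protein binding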;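 also: score is binary with 100 for all four spots passing and 0 otherwise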
STAT3 binder – STAT3 binders, primary screen, biochemical, small molecule microarray, single point, set 2 | Signal transducer and activator of transcription 3 (Homo sapiens), P40763 | His-STAT3 binding, anti-His fluorescence | calls only | 17,000 compounds, 0.2% hits;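 active = compounds whose four printed spots each show fluorescence over background unusually high for their array block, chance value under 7%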
NFkB SMM – binders of NF-kB p50 subunit, primary screen, biochemical, small molecule microarray, anti-His fluorescence. calls only. AID 624139, 2012. anti-His fluorescence binding. 17,000 compounds, 1.3% hits. Nuclear factor NF-kappa-B p105 subunit (Homo sapiens), P19838;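 active = spot fluorescence over background significantly raised, with a chance value under 7% in all four replicate spots of the compound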;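 also: probe protein is his-tagged human p50 processed subunit at 1 µg/ml; raw spot fluorescence signals with no normalization applied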
Target sequence (P19838 1-433 limits assumed): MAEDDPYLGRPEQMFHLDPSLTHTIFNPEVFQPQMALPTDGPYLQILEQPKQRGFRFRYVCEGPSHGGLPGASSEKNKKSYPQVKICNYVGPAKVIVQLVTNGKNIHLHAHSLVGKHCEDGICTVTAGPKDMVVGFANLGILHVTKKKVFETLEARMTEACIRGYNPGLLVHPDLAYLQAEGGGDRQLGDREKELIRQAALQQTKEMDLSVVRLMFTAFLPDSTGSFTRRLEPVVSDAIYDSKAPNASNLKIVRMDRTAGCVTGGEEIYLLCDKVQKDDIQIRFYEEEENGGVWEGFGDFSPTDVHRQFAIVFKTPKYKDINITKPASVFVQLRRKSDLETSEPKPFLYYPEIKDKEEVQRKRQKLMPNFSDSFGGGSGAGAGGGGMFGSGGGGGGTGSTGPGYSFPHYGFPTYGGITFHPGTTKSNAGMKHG
mut p53 SMM – binders of human mutant p53, primary screen, biochemical, small molecule microarray, anti-GST fluorescence; small molecule microarray binding; calls only; 17,000 compounds, 0.4% hits; AID 624136, 2012;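 active = compounds whose four printed spots each glow above background more than chance allows, each with a p-value under 7%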
p53 PUMA act – mutant p53 pathway re-activators, primary screen, cell-based, SW480, luciferase, single point, HTS; SW480 PUMA-promoter luciferase, p53 mutant reactivation; 28,000 compounds, 1.5% hits; AID 624151, 2012; activation, % at 9.98 µM; in the data active = activation above about 52%
Numbers without * were called inactive; i = inactive; . = no result shown; + = active, no number. Most compounds without a hit are left out; they make up all but 2.6% or so of the library.

SMILES	Myc binder	STAT3 binder	NFkB SMM	mut p53 SMM	p53 PUMA act
O=C(COc1ccccc1CO)Nc1ccccc1	i	i	i	i	77*
C[C@H]1CN([C@@H](C)CO)C(=O)c2cccc(NC(=O)NC3CCCCC3)c2O[C@H]1CN(C)C(=O)Nc1ccc(C(F)(F)F)cc1	i	i	i	i	-41
O=C(NC(=S)NCc1cccnc1)c1ccc(-c2cccc(Cl)c2Cl)o1	.	.	.	.	61*
CCOc1cccc2cc(C(=O)NCc3cccnc3)c(=O)oc12	i	i	i	i	-9
C[C@H]1CN([C@@H](C)CO)C(=O)c2cccc(NC(=O)NC3CCCCC3)c2O[C@H]1CN(C)C(=O)NC1CCCCC1	+	i	+	i	-3
COc1ccccc1CC(CC(=O)O)C(=O)O (centres undefined)	+	i	+	i	-8
C[C@@H]1CN([C@H](C)CO)C(=O)c2cccc(NC(=O)Nc3ccc(C(F)(F)F)cc3)c2O[C@@H]1CN(C)C(=O)NC1CCCCC1	+	i	+	i	-22
CC(=O)N1CCN(C(=S)c2ccc(-c3ccc(C)cc3)o2)CC1	.	.	.	.	55*
COc1ccccc1CNC(=O)c1cc2ccccc2oc1=O	.	.	.	.	88*
Cc1noc(C)c1S(=O)(=O)N(C)C[C@@H]1OCCCC[C@@H](C)Oc2ccc(N(C)C)cc2C(=O)N([C@@H](C)CO)C[C@H]1C	i	i	i	i	0
O=C(Nc1ccncc1)Nc1c(Cl)cc(Cl)cc1Cl	.	.	.	.	-2
CCN(CC(=O)Nc1ccc(Br)cc1)S(=O)(=O)c1ccc(Cl)cc1	.	.	.	.	-4
C[C@@H]1CN([C@@H](C)CO)C(=O)c2cc(NC(=O)CCCN(C)C)ccc2O[C@@H]1CN(C)C	i	i	i	i	-3
O=C(NCCc1c[nH]c2ccccc12)Nc1cccc2ccccc12	.	.	.	.	13
Cc1cc(OCC(=O)NCc2ccccn2)c(C)cc1Br	.	.	.	.	119*
Cc1cc(NC(=O)c2nn3cccnc3c2Cl)no1	i	i	i	i	5
C[C@H]1CN([C@@H](C)CO)C(=O)Cc2cc(N(C)C)ccc2O[C@@H]1CN(C)C(=O)Nc1cccc2ccccc12	i	i	i	i	-10
COC1CC(OC2C(C)OC(OC3C(C)OC(OC4C(C)OCC(OC5C(O)C(O[C@H]6CC[C@@]7(C)C(=CC[C@]8(O)C7CC(OC(=O)c7ccccc7)[C@@]7(C)[C@]8(O)CC[C@@]7(O)C(C)=O)C6)OC(CO)C5OC5OC(CO)C(O)C(O)C5O)C4OC)CC3OC)CC2OC)OC(C)C1O (some centres undefined)	+	i	+	i	-66
Cc1ccc2nc(-c3ccc(NC(=O)COc4ccc([N+](=O)[O-])cc4)cc3)sc2c1	i	i	i	i	70*
COc1ccccc1NC(=O)CSc1ccccn1	.	.	.	.	27
COC(=O)COc1cccc(NC(=O)c2cccs2)c1	.	.	.	.	-6
CS(=O)(=O)N(CC(=O)O)c1ccc(F)c(Cl)c1	.	.	.	.	-4
COc1ccc(S(=O)(=O)N(C)CC(=O)Nc2cccc(SC)c2)cc1Cl	.	.	.	.	4
O=c1c2ccccc2ncn1CCCOc1ccccc1[N+](=O)[O-]	.	.	.	.	92*
O=C(COc1ccc(Br)cc1CO)Nc1ccccc1	i	i	i	i	127*
C[C@@H]1CCCCO[C@H](CN(C)Cc2ccncc2)[C@H](C)CN([C@@H](C)CO)C(=O)c2cc(NC(=O)Nc3ccccc3)ccc2O1	i	i	i	i	-6
